# A selection: hits, their analogues and other compounds. The true share with any hit is near 3.6%.
# DUSP3 inh: VHR1 phosphatase inhibitors, primary screen, biochemical, absorbance, uHTS | Dual specificity protein phosphatase 3 (Homo sapiens), P51452 | recombinant VHR phosphatase, pNPP absorbance | inhibition, % at 13.3 µM | 0.52% of 290,000 active; in the data active = inhibition above about 50%
# Target sequence (P51452 whole entry, looked up): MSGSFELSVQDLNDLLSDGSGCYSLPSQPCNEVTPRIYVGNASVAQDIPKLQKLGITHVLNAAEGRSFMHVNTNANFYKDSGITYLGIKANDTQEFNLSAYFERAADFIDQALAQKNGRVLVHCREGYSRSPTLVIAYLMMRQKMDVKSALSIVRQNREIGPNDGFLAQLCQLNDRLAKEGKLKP
# GDH-TPI counter-1: GDH-TPI coupling enzyme inhibitors, primary screen, artefact control for M. tuberculosis FBA inhibitor project, biochemical, absorbance, full deck; GDH-TPI coupled enzyme counterscreen, NADH absorbance; 1.2% of 360,000 active; AID 588335, 2011; inhibition, % at 4.8 µM; in the data active = inhibition above about 30%
# Mtb FBA inh: Mtb FBA enzyme inhibitors, primary screen, biochemical, fluorescence, strain H37Rv | Fructose-bisphosphate aldolase (Mycobacterium tuberculosis (strain ATCC 25618 / H37Rv)), … | purified M. tuberculosis FBA, fluorescence read-out | inhibition, % at 1 µM | 2.3% of 360,000 active | AID 588726, 2011
# Target sequence (P9WQA3 whole entry, looked up): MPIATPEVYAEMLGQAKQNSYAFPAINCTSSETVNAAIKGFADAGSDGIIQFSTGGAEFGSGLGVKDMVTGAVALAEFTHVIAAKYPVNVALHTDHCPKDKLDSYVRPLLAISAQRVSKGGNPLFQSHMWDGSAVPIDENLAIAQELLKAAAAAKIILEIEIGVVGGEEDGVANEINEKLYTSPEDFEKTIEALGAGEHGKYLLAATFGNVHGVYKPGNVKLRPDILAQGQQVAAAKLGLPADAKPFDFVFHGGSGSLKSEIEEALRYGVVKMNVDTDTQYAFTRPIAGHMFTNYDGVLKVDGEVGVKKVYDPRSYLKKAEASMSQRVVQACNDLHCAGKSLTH
# Mtb hypoxia rep: PubChem AID 1159583 | M. tuberculosis hypoxia-regulated fluorescent reporter, fluorescence | fluorescence inhibition, % (test concentration not listed) | 0.1% of 300,000 active; in the data active = fluorescence inhibition mostly above about 23%, no sharp cut-off; inactive = mostly below about 17%
# Mtb bLac sens: beta-lactam sensitization of Mtb H37Rv, H37Rv; M. tuberculosis H37Rv growth with meropenem, percent inhibition; inhibition, % at 25 µM; 0.27% of 330,000 active; call rule not given here;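 also: growth measured after seven days incubation then overnight dye step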
# Mtb FBA confirm: M. tuberculosis aldolase blockers, biochemical, fluorescence, strain H37Rv, confirmation | shares compounds with Mtb FBA inh | 78% of 5,600 active | purified M. tuberculosis FBA, fluorescence read-out | inhibition, % at 1 µM
# GDH-TPI counter-2: GDH-TPI coupling enzyme inhibitors, artefact control for M. tuberculosis FBA inhibitor project, biochemical, fluorescence, high throughput. shares compounds with Mtb FBA inh. GDH-TPI coupled enzyme counterscreen. inhibition, % at 1 µM. 81% of 5,600 active; in the data active = inhibition above about 10%
# GDH-TPI DR: GDH-TPI coupling enzyme inhibitors, dose response, artefact control for M. tuberculosis FBA inhibitor project, biochemical, fluorescence, IC50. GDH-TPI coupled enzyme assay, artifact counterscreen. 79% of 170 active. IC50, µM. AID 652145, 2013. shares compounds with Mtb FBA inh; call rule not given here
# Numbers stand for hits; - = inactive; ? = inconclusive; . = no result shown; + = active, no number; ! = not confirmed by another sample. Rule as the data show it, unless noted: active = inhibition above about 27%; inactive = the rest.
SMILES,DUSP3 inh,GDH-TPI counter-1,Mtb FBA inh,Mtb hypoxia rep,Mtb bLac sens,Mtb FBA confirm,GDH-TPI counter-2,others
CCC(C)Sc1cccc(-c2nc3ccc(C)cn3c2NCc2ccccc2)c1 (stereo not given),.,-,39,.,-,-,-,
NC(=NOC(=O)CCCOc1ccccc1)c1ccc([N+](=O)[O-])cc1,.,.,.,-,.,.,.,
COC(=O)C1=C(c2cccc(OCc3ccccc3)c2)CC2CCC1N2C(=O)NCCCc1ccccc1 (stereo not given),.,.,.,-,.,.,.,
CC(NC(=O)c1nc[nH]c1C(=O)NCCCCCNC(=O)OC(C)(C)C)C(=O)OCc1ccccc1 (stereo not given),.,.,.,-,.,.,.,
CCN1CCN(Cc2ccc(NC(=O)c3ccc(C)c(NC(=O)c4cccc5[nH]ccc45)c3)cc2C(F)(F)F)CC1,-,-,30!,-,-,+,+,
O=C(O)CC1S/C(=N\N=C/c2ccccc2)N(c2ccc(O)cc2)C1=O (stereo not given),-,-,-,.,-,.,.,
Nc1c(Cl)cc(Cl)cc1C(=O)OCC(=O)N1CCCC1,-,-,95,-,-,137,107,
O=S(=O)(Cc1ccccc1)Nc1ccccc1,-,-,-,-,-,.,.,
CCCNS(=O)(=O)c1cccc(C(=O)OCc2cc(=O)oc3cc(OC)ccc23)c1,-,-,38,-,-,76,59,
COCCCn1c(CCC(=O)O)ccc1-c1cccs1,-,-,34,.,-,34,26,
COc1ccc(COc2cc(-c3cccc(OC)c3)nc3ccc(NC(=O)C(C)C)cc23)cc1,-,-,43,-,-,87,71,
CCN1C(=O)C2C(c3ccc(C)cc3)N3C(=O)N(c4ccc(OC)cc4)C(=O)[C@@]3(Cc3ccc(Cl)cc3)C2C1=O (stereo not given in full),.,.,.,-,.,.,.,
O=C(c1ccccc1)c1ccc(OCC(O)CN2CCOCC2)cc1 (stereo not given),.,-,76,.,-,-,-,GDH-TPI DR=-
Cc1cccc(-n2c(SCC(=O)Nc3nnc(C)s3)nnc2-c2ccoc2C)c1,-,-,46,.,-,38,31,
COc1cccc2cc(C(=O)NCc3ccc(F)cc3)c(=N)oc12,-,-,-,-,-,.,.,
O=C(/C=C/c1ccccc1)NC(=S)NNC(=O)c1cccnc1,-,-,-,-,-,.,.,
NC(=O)C1CCN(C(=O)CCC(=O)c2ccc(F)cc2)CC1,-,-,53.5,-,-,135.5,127.9,
Cc1ccn2c(NC(C)(C)C)c(-c3cccs3)nc2c1,-,-,33,-,-,+,+,
COc1cc(C2Nc3ccccc3C(=O)N2c2ccc(Cl)cc2)c(Cl)cc1OCC(=O)O (stereo not given),-,-,70,-,-,115,83,
CCOC(=O)c1ccc(-n2c(CN3CCC(C(N)=O)CC3)nc3ccc([N+](=O)[O-])cc3c2=O)cc1,-,-,-,-,-,.,.,
CCCOc1ccc(C(O)=C2C(=O)C(=O)N(CCCn3ccnc3)C2c2cccs2)cc1 (stereo not given),.,.,.,-,.,.,.,
C=C(C)C1CC=C(C)C(=NNc2ccccc2[N+](=O)[O-])C1 (stereo not given),.,.,.,-,.,.,.,
O=C(N/N=C1/C(=O)c2cccc3cccc1c23)c1ccc(Cl)cc1,-,-,80,.,-,79,62,
CCOc1cc(C2Nc3ccccc3C(=O)N2c2ccccc2)c(Br)cc1OCC(=O)O (stereo not given),-,-,39,-,-,105,84,
Cc1ccc(-c2ccc(C=NNC(=O)Cc3nnc(N)s3)o2)cc1Cl,.,.,.,-,.,.,.,
SMILES,DUSP3 inh,GDH-TPI counter-1,Mtb FBA inh,Mtb hypoxia rep,Mtb bLac sens,Mtb FBA confirm,GDH-TPI counter-2,others
Cc1c(Cc2ccccc2)c(=O)oc2cc(OCC(=O)N[C@@H](Cc3ccccc3)C(=O)O)ccc12,-,-,92,.,-,165,136,
Cc1cc(=O)oc2cc(OCC(=O)N3C[C@H]4C[C@@H](C3)c3cccc(=O)n3C4)ccc12,-,-,-,.,-,.,.,
COc1ccc(C(=O)NCC(=O)NN=C/C(C)=C/c2ccco2)cc1OC,.,.,.,-,.,.,.,
CC(=O)c1ccc2c(c1)c(C#N)c1ccccc1[n+]2[O-],-,-,94,42,.,-,-,
CCN1CCN(C(c2cc3cc4c(cc3[nH]c2=O)OCO4)c2nnnn2C(C)(C)CC)CC1 (stereo not given),-,31.8,94.2,-,-,-,-,
O=C(O)CCC(=O)Nc1nc2nc(-c3ccccc3)cc(-c3ccccc3)n2n1,-,36,98,.,-,85,98,
Cc1cc2[nH]c(=O)c(=O)[nH]c2cc1S(=O)(=O)NCc1ccccc1,-,-,33,-,-,72,65,
CC1NC(=O)C(CCC(N)=O)NC(=O)c2cc([N+](=O)[O-])cc(I)c2NCCCC(C(N)=O)NC1=O (stereo not given),.,.,.,-,.,.,.,
Cc1nn(C)c(C)c1C=NO,.,.,.,-,.,.,.,
COc1cccc(-c2c(C(=O)O)cc(O)c3ccc(OC)cc23)c1,.,-,34.1,-,.,-,-,
CCC(C)Sc1cccc(-c2nc3cc(C)ccn3c2NC2CCCCC2)c1 (stereo not given),.,-,45,-,-,140,133,
CCOc1ccc(CCN2C(=O)C(=O)N(C(CCCN(C)Cc3ccccc3)CNCc3ccccc3)CC2C(C)C)cc1 (stereo not given),.,.,.,-,.,.,.,
COc1ccc(NS(=O)(=O)c2cc(NC(=NS(=O)(=O)c3ccccc3)c3ccc(F)cc3)ccc2Cl)cc1,.,.,.,-,.,.,.,
CCCN1C(=O)C(=Cc2cc(C)n(C)c2C)SC1=Nc1ccc(OCC)cc1,.,.,.,-,.,.,.,
Cc1ccc(C=NNC(=O)CSc2nc3nc(C)cc(C)n3n2)cc1,.,.,.,-,.,.,.,
CCOC(=O)C(C#N)=NNc1ccc(S(=O)(=O)Nc2cc(OC)nc(OC)n2)cc1,.,.,.,-,.,.,.,
Cc1cccc(C)c1OCC(O)CN(Cc1ccccc1O)C1CCCCC1 (stereo not given),-,-,32,-,-,44,31,
N#Cc1c(-c2ccc(Br)cc2)cc(-c2cccnc2)nc1N,-,-,29,-,-,-,-,GDH-TPI DR=-
C=CCOc1ccc(CNc2ccc3[nH]c(=O)[nH]c3c2)cc1OC,-,-,85,-,.,114,88,
Cc1ccc(CN2CC(C(=O)Nc3ccc4c(C)cc(=O)oc4c3)CC2=O)cc1 (stereo not given),-,-,89,-,-,96,74,
CCOC(=O)Nc1ccc2nc(-c3cscn3)[nH]c2c1,.,-,27.7,.,.,50.5,37.9,
COc1ccccc1-c1c(C#N)c(N)nc2c1CCc1ccccc1-2,-,-,42,-,-,+,+,
CCCn1c(CCC(=O)O)ccc1-c1cccs1,-,-,35,-,-,98,84,
N#Cc1ccc(-c2ccc(OCC(=O)NCCc3ccccc3)cc2)cc1,-,-,38,-,-,-,-,
Cc1c(/C=C/C(=O)c2ccccc2)cnn1C,-,-,-,-,-,.,.,

# Bioassay records from PubChem BioAssay.
